We go through 7 molecules from PubChem BioAssay.

Experiment [1] in a line: A549 cell viability effects, profiling panel, calcein-AM fluorescence, 48 h, basal (AID 1162). Also: test concentration not given here. The conditions noted are these: higher = more signal.
Experiment [2] can be described thus: adipocyte viability effects, profiling panel, cell-based, 3T3-L1 adipocytes, calcein-AM fluorescence, 48 h, basal (AID 1163). Also: test concentration not given here. The following applies: 3T3-L1 adipocytes viability, higher = more signal.
The nature of experiment [3]: HepG2 cell viability effects, profiling panel, calcein-AM fluorescence, 48 h, basal (AID 1164). Also: test concentration not given here. The conditions noted are these: higher = more signal.
Experiment [4] is described as follows: MM1S cell viability effects, profiling panel, calcein-AM fluorescence, 48 h, basal (AID 1165).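 Also: viability of MM1S multiple myeloma cells under basal unstimulated conditions; test concentration not given here.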 The conditions noted are these: higher = more signal.
Experiment [5] in a line: basal RPMI8226 viability, no added stimulus, profiling panel, cell-based, calcein-AM fluorescence, 48 h, PK04 Diversity Set (AID 1166).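 Also: cells grown under basal conditions without added stimulus; test concentration not given here.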 The following applies: RPMI8226 myeloma viability, higher = more signal.
The nature of experiment [6]: basal HepG2 mitochondrial membrane potential changes, profiling panel, cell-based, JC-1 fluorescence, 24 h, 100 nL compound (AID 1167). Also: test concentration not given here. The conditions noted are these: higher = more signal.
A short description of experiment [7]: basal 3T3-L1 adipocyte mitochondrial potential changes, profiling panel, cell-based, JC-1 fluorescence, 3T3-L1 adipocytes, 24 h, 100 nL compound (AID 1168). Also: test concentration not given here. The following applies: JC-1 mitochondrial fluorescence, higher = more signal, called active from +8 up or from −8 down.
Experiment [8] is described as follows: basal RPMI8226 mitochondrial membrane potential changes, profiling panel, cell-based, JC-1 fluorescence, 24 h, 100 nL compound (AID 1169). Also: test concentration not given here. The conditions noted are these: RPMI8226 myeloma, JC-1 mitochondrial potential fluorescence, higher = more signal.
Experiment [9] in a line: basal MM1S mitochondrial membrane potential changes, profiling panel, cell-based, JC-1 fluorescence, 24 h, 100 nL compound (AID 1170). Also: test concentration not given here. The following applies: higher = more signal.
Experiment [10] in a line: A549 lung cancer cell viability effects, profiling panel, resazurin fluorescence, 24 h, PK04 Diversity Set (AID 1171). Also: test concentration not given here. The conditions noted are these: higher = more signal, called active from +8 up or from −8 down.
Experiment [11] is described as follows: HepG2 liver cancer cell viability effects, profiling panel, resazurin fluorescence, 24 h, PK04 Diversity Set (AID 1172). Also: test concentration not given here. The following applies: higher = more signal.
Experiment [12] is described as follows: basal S. cerevisiae growth modulation, no modifier, primary screen, OD600, strain BY4716, 24 h, basal condition (AID 1173). The following applies: OD600, 24 h, higher = more signal, called active from +8 up or from −8 down.
The nature of experiment [13]: MM1S myeloma cell viability, profiling panel, resazurin fluorescence, basal, 24 h, PK04 Diversity Set (AID 1174).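 Also: MM1S multiple myeloma cell line; test concentration not given here.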 The conditions noted are these: higher = more signal, called active from +8 up or from −8 down. For orientation: Alamar Blue is a resazurin reagent that responds to reducing activity.
For experiment [14], the target named is Dihydroorotate dehydrogenase (quinone), mitochondrial (Plasmodium falciparum (isolate 3D7)) (UniProt Q08210). In words: PfDHODH enzyme inhibitors, primary screen, biochemical, C-terminal His tag, absorbance 600 nm (AID 1175).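 Also: recombinant parasite enzyme with a five histidine tag at its C terminus; test concentration not given here.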 The conditions noted are these: DCIP absorbance 600 nm, higher = more signal, called active from +8 up or from −8 down.
Chain of Dihydroorotate dehydrogenase (quinone), mitochondrial (Plasmodium falciparum (isolate 3D7)) (Q08210 whole entry, looked up): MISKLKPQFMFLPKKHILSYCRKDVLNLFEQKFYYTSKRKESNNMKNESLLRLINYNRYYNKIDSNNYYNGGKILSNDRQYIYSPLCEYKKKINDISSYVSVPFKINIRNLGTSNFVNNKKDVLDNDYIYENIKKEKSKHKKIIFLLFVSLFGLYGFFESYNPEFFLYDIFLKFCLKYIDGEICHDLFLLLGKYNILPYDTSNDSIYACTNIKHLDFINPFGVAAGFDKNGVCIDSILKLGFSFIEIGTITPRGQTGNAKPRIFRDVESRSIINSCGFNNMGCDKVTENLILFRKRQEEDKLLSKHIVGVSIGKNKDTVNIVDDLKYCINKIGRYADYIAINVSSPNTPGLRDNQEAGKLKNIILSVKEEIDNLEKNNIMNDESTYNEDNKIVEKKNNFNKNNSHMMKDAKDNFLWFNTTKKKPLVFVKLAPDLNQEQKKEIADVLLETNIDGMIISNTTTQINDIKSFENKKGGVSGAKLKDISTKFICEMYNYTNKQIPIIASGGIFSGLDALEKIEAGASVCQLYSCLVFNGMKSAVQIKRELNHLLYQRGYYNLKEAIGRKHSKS
Experiment [15] in a line: P. aeruginosa biofilm formation inhibitors, primary screen, strain PAO1, LB-PBS medium, absorbance 600 nm (AID 1176). Also: test concentration not given here. The following applies: P. aeruginosa PAO1 growth/biofilm, A600, 12 h; higher = more signal.
Experiment [16] in a line: S. cerevisiae RM11-1a growth modifiers, primary screen, strain RM11-1a, OD600, basal, 24 h (AID 1177).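 Also: cultures grown under basal conditions with no added stressor; test concentration not given here.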 The conditions noted are these: OD600, 24 h, higher = more signal, called active from +8 up or from −8 down.
A short description of experiment [17]: E. coli acrAB mutant growth effects, primary screen, E. coli filamentation inducers, strain DRC39, OD650, 24 h (AID 1178).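 Also: growth measured as culture turbidity by optical density at 650 nm; test concentration not given here.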 The following applies: higher = more signal, called active from +8 up or from −8 down.
The nature of experiment [18]: E. coli acrAB mutant growth effects, primary screen, E. coli filamentation inducers, strain DRC39, OD650, 48 h (AID 1179).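 Also: screen aims at cell division blockers that make cells filament.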 The conditions noted are these: E. coli DRC39 delta-acrAB growth, higher = more signal, called active from +8 up or from −8 down.
Experiment [19] is described as follows: RPMI8226 myeloma cell viability, profiling panel, resazurin fluorescence, basal, 24 h, PK04 Diversity Set (AID 1180).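 Also: RPMI8826 multiple myeloma cell line at 5000 cells per well; test concentration not given here.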 The conditions noted are these: higher = more signal.
For experiment [20], the target named is E3 ubiquitin-protein ligase XIAP (Homo sapiens) (UniProt P98170). In words: XIAP binders, primary screen, biophysical, small-molecule microarray, fluorescence 635 nm (AID 1181).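 Also: score merges 667 nm emission and signal to noise over triplicate slides.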 The following applies: small-molecule microarray binding, higher = more signal.
Chain of E3 ubiquitin-protein ligase XIAP (Homo sapiens) (P98170 whole entry, looked up): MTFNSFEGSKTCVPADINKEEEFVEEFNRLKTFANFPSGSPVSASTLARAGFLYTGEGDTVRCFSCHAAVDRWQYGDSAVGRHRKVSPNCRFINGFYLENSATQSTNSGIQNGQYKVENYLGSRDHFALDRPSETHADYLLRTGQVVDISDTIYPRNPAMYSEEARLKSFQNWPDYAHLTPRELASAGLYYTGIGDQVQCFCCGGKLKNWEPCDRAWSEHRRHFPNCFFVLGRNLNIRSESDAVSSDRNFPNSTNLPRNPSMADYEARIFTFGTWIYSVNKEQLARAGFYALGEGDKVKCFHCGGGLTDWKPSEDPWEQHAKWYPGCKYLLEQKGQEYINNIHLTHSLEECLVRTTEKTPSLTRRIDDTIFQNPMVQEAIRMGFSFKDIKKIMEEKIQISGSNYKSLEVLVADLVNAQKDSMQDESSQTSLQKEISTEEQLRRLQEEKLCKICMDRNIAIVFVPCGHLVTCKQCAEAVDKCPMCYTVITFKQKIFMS

The source made the active and inactive calls. Unless noted, no rule for the calls is given here.

`COC(=O)[C@@]1(Cc2ccc(OC)cc2)[C@H]2c3cc(C(=O)N(C)C)n(Cc4ccccn4)c3C[C@H]2CN1C(=O)c1ccccc1`: the z-score in experiment [1] was -0.865; in experiment [2], 0.626; in experiment [3] it was -0.319; in [4] it was -0.684; in experiment [5] it was -1.31; in experiment [6], 2.05. For the same molecule, the z-score in experiment [7] is -1.46 (inactive); in [8] it was 0.155; in experiment [9], 0.016; in experiment [10], -0.793 (inactive); in [11], -0.961; in experiment [12], 1.28 (inactive). Further, the z-score was -1.24 (inactive) in [13]; 0.976 (inactive) in [15]; 0.607 (inactive) in experiment [16]; -1.13 (inactive) in experiment [17]; -0.6 (inactive) in experiment [18]; -0.838 in experiment [19]. In addition, the composite z-score in experiment [14] is 1.02 (inactive); in experiment [20], 0.155.
With `O=C1C2C=CC(C(O)CCc3ccccc3)N(Nc3ccccc3F)C2C(=O)N1c1ccccc1` (stereo not given), the z-score in experiment [1] is -0.804; in experiment [2] it was 0.255; in experiment [3], -0.31; in experiment [4], 0.596; in experiment [5], -1.46; in experiment [6] it was -0.257. In addition, the z-score was 0.377 (inactive) in [7]; -0.448 in experiment [8]; -0.515 in experiment [9]; 0.387 (inactive) in experiment [10]; 0.0011 in experiment [11]; 0.14 (inactive) in experiment [12]. Further, the z-score in experiment [13] is 0.209 (inactive); in experiment [15] it was 0.0083 (inactive); in experiment [16], -0.253 (inactive); in experiment [17], -0.837 (inactive); in experiment [18], 0.0277 (inactive); in [19], 0.799. For the same molecule, the composite z-score is -0.442 (inactive) in [14] and 0.272 in experiment [20].
As for `CC(C)=CCCC(C)=CC(O)C1C=CC2C(=O)N(C)C(=O)C2N1Nc1ccccc1` (stereo not given), the z-score in [1] is -1.81; in [2], -1.39; in experiment [3] it was -1.35; in experiment [4], -2.56; in experiment [5], -4.09; in experiment [6] it was -2.66. Moreover, the z-score in [7] is 1.29 (inactive); in experiment [8], -0.934; in experiment [9], -1.34; in experiment [10], 0.597 (inactive); in experiment [11], -1.34; in [12], -4.94 (inactive). Moreover, the z-score in [13] is -1.37 (inactive); in [15], 1.51 (inactive); in experiment [16], 0.938 (inactive); in experiment [17], -0.261 (inactive); in experiment [18], 0.0052 (inactive); in [19], -2.03. Also, the results for the composite z-score in [14] and in experiment [20] were 0.0684 (inactive) and 0.123, respectively.
On to `O=C1O[C@H](c2ccccc2)[C@H](c2ccccc2)N2[C@H]1[C@@H](C(=O)N1CCCCCCC1)[C@]1(C(=O)Nc3ccc(C#CC4=CCCCC4)cc31)[C@H]2c1ccc(OCCO)cc1`, for which the z-score is -0.733 in [1]; 1.67 in [2]; -0.103 in experiment [3]; -0.0425 in experiment [4]; -1.4 in experiment [5]; -1.68 in [6]. Moreover, the z-score in [7] was -5.35 (inactive); in experiment [8], -1.02; in experiment [9], -0.729; in experiment [10] it was -0.0973 (inactive); in [11], -0.881; in experiment [12] it was 0.362 (inactive). In addition, the z-score in experiment [13] is 0.241 (inactive); in [15] it was 2.25 (inactive); in experiment [16], 0.6 (inactive); in experiment [17], 0.825 (inactive); in [18], 0.286 (inactive); in [19] it was 0.326. Further, the composite z-score in experiment [14] was -0.585 (inactive); in experiment [20], 1.08.
As for `C=C(CC1([C@@H](NP(=O)(c2ccccc2)c2ccccc2)[C@H]2C[C@@H]2CCCC)CC1)c1ccccc1`, the z-score in [1] was -0.665; in [2] it was -0.523; in experiment [3], -0.721; in [4], -2.74; in experiment [5], -3.25; in [6] it was -2.48. In addition, the z-score in experiment [7] is -0.841 (inactive); in experiment [8] it was -0.968; in experiment [9], -1.92; in experiment [10] it was 4.95 (inactive); in [11], 2.02; in experiment [12] it was 1.06 (inactive). Also, the z-score was 1.07 (inactive) in experiment [13]; 0.812 (inactive) in experiment [15]; 0.753 (inactive) in [16]; -0.167 (inactive) in [17]; -0.821 (inactive) in experiment [18]; 3.34 in experiment [19]. The results for the composite z-score in [14] and in [20] were -0.424 (inactive) and -0.167, respectively.
On to `C=C[C@H](OC)[C@@H](OC(=O)Nc1ccc(OC)cc1)c1ccc(O)c(F)c1`, for which the z-score in experiment [1] is -0.766; in experiment [2], -0.501; in experiment [3] it was -0.322; in [4], -2.06; in [5] it was -2.88; in [6] it was -2.39. The z-score was 0.313 (inactive) in [7]; -0.538 in experiment [8]; -0.933 in [9]; -0.596 (inactive) in experiment [10]; -0.709 in experiment [11]; -3.76 (inactive) in experiment [12]. In addition, the z-score in experiment [13] was -1.78 (inactive); in experiment [15], 1.05 (inactive); in experiment [16], 0.974 (inactive); in experiment [17], 1.41 (inactive); in [18], 0.98 (inactive); in experiment [19], 1.69. The composite z-score in [14] is -1.89 (inactive); in experiment [20], 0.0623.
Take `CCOC(=O)[C@H]1C/C=C/C[C@H](C(=O)OCC)C(=O)O[C@H]2[C@@H](OC)O[C@H](CO)[C@@H](OC(=O)c3c(OC)cccc3OC)[C@@H]2OC1=O`: the z-score in experiment [1] was -4.24; in [2], 0.125; in experiment [3] it was -4.96; in [4], -3.3; in experiment [5] it was -4.09; in experiment [6], -3.48. Moreover, the z-score in [7] was 0.154 (inactive); in experiment [8], -0.999; in experiment [9], -1.96; in experiment [10] it was -4.38 (inactive); in [11], -3.51; in experiment [12] it was -0.964 (inactive). Moreover, the z-score in [13] was -3.73 (inactive); in experiment [15], 0.498 (inactive); in experiment [16] it was 0.996 (inactive); in experiment [17], 0.0332 (inactive); in [18] it was 0.328 (inactive); in experiment [19], -3.51. Besides, the composite z-score in [14] was -0.232 (inactive); in experiment [20] it was -0.102.
